# G9a block: G9a (human) methyltransferase inhibition; G9a H3K9 monomethylation, AlphaScreen, 2 h; 8.8% of 350,000 active; AID 504332; Potency, µM (top dose mostly 102 µM), inactives show at the top dose activity, negative = inhibition, usual class: inhibitors; Q96KQ7; note: % is set by controls: 0 for no effect and ±100 for the full control effect; nearly all actives have a fitted effect of over 75% in size
#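 Step 1: enzyme (final 20 nM) with compound, 15 min RT. Step 2: substrate peptide 500 nM and SAM 20 uM, 2 h RT. Step 3: anti-H3K9me1 antibody and AlphaScreen beads, 10 min, then plate read.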
# GRP78 ERSR act: inducers of ER stress response in human glioma cells; U87-MG GRP78 promoter luciferase reporter, 16 h; Potency, µM, without a hit: at the highest dose activation, most hits filed as activators; 0.02% of 420,000 active; AID 602332; note: series mostly up to about 76 µM; % of control where 0% means no effect; nearly all actives have a fitted effect of over 35% in size
#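 Stably transfected U87-MG glioma cells carrying a GRP78-based luciferase sensor; 16 h compound incubation. Luminescence end-point read 10 min after Bright-Glo addition at room temperature.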
# 12-LOX inh: ALOX12 (human) lipoxygenase inhibition. 1.1% of 580,000 active. P18054. Potency, µM (doses to about 108 µM), without a hit: at the highest dose activity change, negative = inhibition, usual class: inhibitors. AID 1671190. purified 12hLO, xylenol orange hydroperoxide absorbance; note: % is set by controls: 0 for no effect and ±100 for the full control effect
# Target sequence (P18054 whole entry, looked up): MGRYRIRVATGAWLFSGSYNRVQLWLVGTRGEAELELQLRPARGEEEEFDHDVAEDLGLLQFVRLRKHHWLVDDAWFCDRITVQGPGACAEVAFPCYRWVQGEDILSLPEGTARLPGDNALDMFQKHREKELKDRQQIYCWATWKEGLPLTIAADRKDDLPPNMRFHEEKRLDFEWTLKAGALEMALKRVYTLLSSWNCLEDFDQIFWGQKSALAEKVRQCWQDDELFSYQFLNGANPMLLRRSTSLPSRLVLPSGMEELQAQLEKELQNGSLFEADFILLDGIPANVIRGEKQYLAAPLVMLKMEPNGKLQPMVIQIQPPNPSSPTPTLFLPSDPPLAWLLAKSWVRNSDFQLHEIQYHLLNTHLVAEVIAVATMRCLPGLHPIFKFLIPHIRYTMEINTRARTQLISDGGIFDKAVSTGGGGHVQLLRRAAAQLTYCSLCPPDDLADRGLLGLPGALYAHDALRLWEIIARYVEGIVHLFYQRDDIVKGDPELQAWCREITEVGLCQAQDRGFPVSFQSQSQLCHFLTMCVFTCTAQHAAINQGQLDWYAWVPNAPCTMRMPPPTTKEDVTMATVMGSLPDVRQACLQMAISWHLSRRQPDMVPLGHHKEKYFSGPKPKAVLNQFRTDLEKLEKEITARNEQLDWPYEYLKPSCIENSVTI
#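 Purified human 12hLO at 150 nM in 25 mM Hepes, 0.01% Triton X-100, pH 7.0, preincubated 15 min at room temperature with compound. Reaction started with 40 uM arachidonic acid, 30 min at room temperature. Hydroperoxide measured by Fe-xylenol orange, 573/405 nm absorbance ratio.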
# Sfp PPTase inh: blocks B. subtilis Sfp PPTase activity | Q9F4F7 | 3.5% of 310,000 active | Potency, µM, inactives show largest response in the series, negative = inhibition, usual class: inhibitors | Biochemical Sfp PPTase activity, qHTS;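 note: the enzyme is Sfp with the accession as filed and its product quenches rhodamine fluorescence; 0% = enzyme reaction without inhibitor and -100% = no enzyme wells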
#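 Fluorescence-quenching assay with 15 nM Sfp, 5 uM rhodamine-CoA and 12.5 uM BHQ-2-labelled ybbR peptide in pH 7.6 Hepes/MgCl2 buffer. Enzyme was pre-incubated with compound for 15 min at room temperature. Rate was taken from the 30-min fluorescence change (525/598 nm).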
# VDR inhibitor: inhibitors of human vitamin D receptor; P11473; VDR-SRC2-3 peptide fluorescence polarization, 2 h; Potency, µM, for inactives: max response, negative = inhibition, usual class: inhibitors; 0.93% of 400,000 active; AID 504847; note: % is set by controls: 0 for no effect and ±100 for the full control effect
#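 FP read-out; VDR + SRC2-3 coactivator peptide; 23 nl compound by pintool; 2 h RT incubation; reagents held at 4 deg C, protected from light.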
# Starred values were filed as active, the others as inactive; ? = inconclusive; . = not tested or not shown; ! = not active in a repeat; [ ] = another dose, or the depositor's remark. Shown is part of a subset that was picked to be rich in hits. Calls come from the whole dose curve; as a rule, active = well fitted curve in the direction sought with a large enough effect; inconclusive = small, poorly fitted or top-dose-only effect, or another doubt; inactive = no such curve, though single readings can be large; an effect the other way counts as inactive or inconclusive. Potency is the fitted concentration of half-maximal effect.
SMILES,G9a block,GRP78 ERSR act,12-LOX inh,Sfp PPTase inh,VDR inhibitor
O=C(CSc1nc(-c2ccccc2)cs1)NCc1ccco1,?,6.8%,0.0%,-12.3%,-0.3%
O=C(CCc1nnc2ccc(NCc3ccc4c(c3)OCO4)nn12)N1CCN(c2ccccc2)CC1,.,.,1.0%,.,.
CC(=O)C1=C(O)C(=O)N(C)C1c1ccccc1[N+](=O)[O-] (stereo not drawn),11.2µM*,4.0%,?,70.8µM*,?
CC(C)N1C(=O)S/C(=C\c2ccc(-c3ccc(Cl)c(C(=O)O)c3)o2)C1=O,39.8µM*,-8.3%,?,-27.8%,?
Cc1cc(C([O-])=C(C(=S)Nc2ccccc2)[n+]2ccccc2)c(C)n1-c1ccccc1,.,-6.4%,?,.,1.8%
Cc1nc(N2CCN(C)CC2)c2sc(=S)n(-c3ccccc3)c2n1,39.8µM*,-1.8%,-7.6%,-12.1%,-17.2%
C#CCOc1c(Br)cc(/C=C2/C(=O)ON=C2C)cc1OC,39.8µM*,-1.5%,5.01µM*,56.2µM*,?
CCc1cc(=O)oc2c(C)c(OCC(=O)NCCCN(C)C)ccc12,.,.,-8.9%,.,.
COC(=O)c1sc(=S)n(-c2cccc(Cl)c2)c1N,29.9%[0.501 µM],-3.6%,?,31.6µM*,?
COc1ccc(CCNC(=O)CSc2ccsc2[N+](=O)[O-])c(OC)c1,?,-4.2%,?,11.3%,-9.7%
O=[N+]([O-])c1cccc(N/N=C/c2cccc(O)c2O)c1,22.4µM*,3.4%,11.2µM*,-21.6%,-5.8%
Cc1ccccc1OCc1nc(C#N)c(NCc2ccc3c(c2)OCO3)o1,.,.,-8.9%,.,.
CCOC(=O)c1cnc2ccc(C(=O)OC)cc2c1Nc1cc(C)ccc1OC,.,.,0.4%,.,.
CCCN1C(=O)Cc2cc(C(=O)NC(C)c3ccc(OCC)cc3)ccc21 (stereo not drawn),.,.,48.0%,.,.
Cc1ccccc1N=Nc1ccc(O)c2ncccc12,?,-1.2%,-36.9%,3.4%,-0.9%
C/C=C/Cn1c(SCc2ccc(Cl)cc2)nc2c1c(=O)[nH]c(=O)n2C,44.7µM*,2.5%,?,0.7%,?
COc1ccc(C(=O)c2ccc(OC)c3cccc(O)c23)cc1OC,56.2µM*,-6.4%,74.9%,-16.5%,-1.8%
O=C(COC(=O)c1cnccn1)c1ccc([N+](=O)[O-])cc1,25.1µM*,-2.7%,0.0%,20µM*,?
O=C(c1ccco1)N1CCN(C(c2ccc(F)cc2)c2nnnn2Cc2cccs2)CC1 (stereo not drawn),?,-3.9%,?,-18.2%,-14.6%
CN(C)c1ccc(-c2cc(Nc3ccc(F)cc3)ncn2)cc1,1.7%[0.501 µM],-0.2%,?,?,44.7µM*
Cc1cccc(NC(=S)N2CCN(Cc3ccccc3)CC2)c1C,4.5%,-5.2%,-21.8%,17.1%,-5.3%
CC1(C)C(c2ccccc2)=[N+]([O-])C2(CCCCC2=O)N1O (stereo not drawn),7.94µM*,-3.7%,-31.7%,24.4%,-3.8%
O=C(O)c1ccc(-c2ccc(Cl)c(Cl)c2)cc1F,.,.,-24.6%,.,.
COc1ccc(C(=O)Nc2ccc3oc(-c4ccc(F)cc4)nc3c2)cc1OC,.,.,14.4%,.,.
Cn1nc(C(=O)Nc2ccc(F)cc2F)c2ccccc2c1=O,.,.,-5.1%,.,.
SMILES,G9a block,GRP78 ERSR act,12-LOX inh,Sfp PPTase inh,VDR inhibitor
C/C(=N\Nc1ccc(Cl)cc1)c1ccncc1,?,-5.9%,?,-9.6%,-21.2%
N#Cc1nc(COc2ccc(Cl)cc2)oc1NCc1ccc2c(c1)OCO2,28.2µM*,-1.7%,?,16.2%,-5.0%
CC(NC(=O)c1nccnc1N)c1ccc2ccccc2c1 (stereo not drawn),.,.,19.8%,.,.
Cc1nc2ccccc2n1CCc1ccccc1,-41.6%,-5.0%,0.0%,13.3%,0.7%
C=CCOC(=O)C1=C(C)NC(SCC(=O)N(CC)CC)=C(C#N)C1c1ccco1 (stereo not drawn),?,-4.5%,17.5%,2.9%,9.3%
COCCCN1C(=O)N(Cc2nncn2C(C)C)C(=O)C12CCNCC2,.,.,17.8µM*,.,.
O=C(C1CCCCN1S(=O)(=O)c1ccccc1)N1CCN(Cc2ccccc2)CC1 (stereo not drawn),?,-1.9%,?,22.1%,-2.4%
CCn1c(SCc2ccccc2)nc2c1c(=O)[nH]c(=O)n2C,44.7µM*,-1.8%,8.8%,-6.2%,-25.4%
Cc1c(F)cccc1NC(=O)N1CCC(OC2CCN(Cc3ccccc3)CC2)CC1,.,.,1.0%,.,.
COC(=O)c1ccc(C(=O)OC)c(-n2c(=O)c3ccccc3c3ccccc3c2=O)c1,28.2µM*,-9.6%,19.7%,1.9%,?
COc1ccc(NC2CCCN(C(=O)c3ccc(C(C)=O)s3)C2)cc1 (stereo not drawn),50.1µM*,-7.7%,1.8%,5.5%,17.3%

# Screening results deposited in PubChem by National Center for Advancing Translational Sciences (NCATS).
